# B1: unnamed (peptide)
# chain: FIRKRAPTPPAPSRS
# Target: AgAbp1
# Test: SPOT peptide array binding signal intensity (averaged, normalized) (arbitrary units (background-subtracted, floor 0; scale differs between SH3 domains)); higher = stronger binding of the SH3 domain to the peptide
# Procedure, shortened: (§1)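 The binding signal is the normalized, background-subtracted spot intensity averaged over replicates; its arbitrary units differ between domains. It was obtained by incubating 10 μg/ml GST-fused SH3 domains from four yeast species overnight at 4°C in TBS-based blocking buffer on cellulose membranes with synthetic 15-mer peptides, cysteines replaced by serines, then detecting with anti-GST antibody, HRP anti-mouse secondary and luminol.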
row,Binder,SPOT peptide array binding signal intensity
1,B1,948

# Target: AgBbc1
# Test: as above
# Procedure, shortened: as §1
row,Binder,SPOT peptide array binding signal intensity
1,B1,334

# Target: AgBem1-D1
# Test: as above
# Procedure, shortened: as §1
row,Binder,SPOT peptide array binding signal intensity
1,B1,340

# Target: AgBzz1-D1
# Test: as above
# Procedure, shortened: as §1
row,Binder,SPOT peptide array binding signal intensity
1,B1,224

# Target: AgBzz1-D2
# Test: as above
# Procedure, shortened: as §1
row,Binder,SPOT peptide array binding signal intensity
1,B1,120

# Target: AgCyk3
# Test: as above
# Procedure, shortened: as §1
row,Binder,SPOT peptide array binding signal intensity
1,B1,1

# Target: AgFus1
# Test: as above
# Procedure, shortened: as §1
row,Binder,SPOT peptide array binding signal intensity
1,B1,203

# Target: AgHof1
# Test: as above
# Procedure, shortened: as §1
row,Binder,SPOT peptide array binding signal intensity
1,B1,65.2

# Target: AgHse1
# Test: as above
# Procedure, shortened: as §1
row,Binder,SPOT peptide array binding signal intensity
1,B1,312

# Target: AgLsb1
# Test: as above
# Procedure, shortened: as §1
row,Binder,SPOT peptide array binding signal intensity
1,B1,1090

# Target: AgLsb4
# Test: as above
# Procedure, shortened: as §1
row,Binder,SPOT peptide array binding signal intensity
1,B1,60

# Target: AgMyo5
# Test: as above
# Procedure, shortened: as §1
row,Binder,SPOT peptide array binding signal intensity
1,B1,1.75

# Target: AgNbp2
# Test: as above
# Procedure, shortened: as §1
row,Binder,SPOT peptide array binding signal intensity
1,B1,1060

# Target: AgRvs167
# Test: as above
# Procedure, shortened: as §1
row,Binder,SPOT peptide array binding signal intensity
1,B1,5.67

# Target: AgSho1
# Test: as above
# Procedure, shortened: as §1
row,Binder,SPOT peptide array binding signal intensity
1,B1,14

# Target: AgSla1-D1-D2
# Test: as above
# Procedure, shortened: as §1
row,Binder,SPOT peptide array binding signal intensity
1,B1,196

# Target: AgSla1-D3
# Test: as above
# Procedure, shortened: as §1
row,Binder,SPOT peptide array binding signal intensity
1,B1,23.2

# Target: CaAbp1-D1
# Test: as above
# Procedure, shortened: as §1
row,Binder,SPOT peptide array binding signal intensity
1,B1,2450

# Target: CaAbp1-D2
# Test: as above
# Procedure, shortened: as §1
row,Binder,SPOT peptide array binding signal intensity
1,B1,734

# Target: CaBbc1
# Test: as above
# Procedure, shortened: as §1
row,Binder,SPOT peptide array binding signal intensity
1,B1,641

# Target: CaBem1-D1
# Test: as above
# Procedure, shortened: as §1
row,Binder,SPOT peptide array binding signal intensity
1,B1,813

# Target: CaBzz1-D1
# Test: as above
# Procedure, shortened: as §1
row,Binder,SPOT peptide array binding signal intensity
1,B1,1840

# Target: CaBzz1-D2
# Test: as above
# Procedure, shortened: as §1
row,Binder,SPOT peptide array binding signal intensity
1,B1,4040

# Target: CaCyk3
# Test: as above
# Procedure, shortened: as §1
row,Binder,SPOT peptide array binding signal intensity
1,B1,19.5

# Target: CaFus1
# Test: as above
# Procedure, shortened: as §1
row,Binder,SPOT peptide array binding signal intensity
1,B1,334

# Target: CaHof1
# Test: as above
# Procedure, shortened: as §1
row,Binder,SPOT peptide array binding signal intensity
1,B1,0.5

# Target: CaHse1
# Test: as above
# Procedure, shortened: as §1
row,Binder,SPOT peptide array binding signal intensity
1,B1,10.8

# Target: CaLsb1
# Test: as above
# Procedure, shortened: as §1
row,Binder,SPOT peptide array binding signal intensity
1,B1,167

# Target: CaLsb4
# Test: as above
# Procedure, shortened: as §1
row,Binder,SPOT peptide array binding signal intensity
1,B1,198

# Target: CaMyo5
# Test: as above
# Procedure, shortened: as §1
row,Binder,SPOT peptide array binding signal intensity
1,B1,12.8

# Target: CaNbp2
# Test: as above
# Procedure, shortened: as §1
row,Binder,SPOT peptide array binding signal intensity
1,B1,415

# Target: CaRvs167
# Test: as above
# Procedure, shortened: as §1
row,Binder,SPOT peptide array binding signal intensity
1,B1,38.7

# Target: CaRvs167-3
# Test: as above
# Procedure, shortened: as §1
row,Binder,SPOT peptide array binding signal intensity
1,B1,40.8

# Target: CaSho1
# Test: as above
# Procedure, shortened: as §1
row,Binder,SPOT peptide array binding signal intensity
1,B1,158

# Target: CaSla1-D1-D2
# Test: as above
# Procedure, shortened: as §1
row,Binder,SPOT peptide array binding signal intensity
1,B1,1780

# Target: CaSla1-D3
# Test: as above
# Procedure, shortened: as §1
row,Binder,SPOT peptide array binding signal intensity
1,B1,7.75

# Target: ScAbp1
# Test: as above
# Procedure, shortened: as §1
row,Binder,SPOT peptide array binding signal intensity
1,B1,256

# Target: ScBbc1
# Test: as above
# Procedure, shortened: as §1
row,Binder,SPOT peptide array binding signal intensity
1,B1,99

# Target: ScBem1-D1
# Test: as above
# Procedure, shortened: as §1
row,Binder,SPOT peptide array binding signal intensity
1,B1,27.5

# Target: ScBzz1-D1
# Test: as above
# Procedure, shortened: as §1
row,Binder,SPOT peptide array binding signal intensity
1,B1,160

# Target: ScBzz1-D2
# Test: as above
# Procedure, shortened: as §1
row,Binder,SPOT peptide array binding signal intensity
1,B1,53

# Target: ScCyk3
# Test: as above
# Procedure, shortened: as §1
row,Binder,SPOT peptide array binding signal intensity
1,B1,46

# Target: ScFus1
# Test: as above
# Procedure, shortened: as §1
row,Binder,SPOT peptide array binding signal intensity
1,B1,84.5

# Target: ScHof1
# Test: as above
# Procedure, shortened: as §1
row,Binder,SPOT peptide array binding signal intensity
1,B1,5.25

# Target: ScHse1
# Test: as above
# Procedure, shortened: as §1
row,Binder,SPOT peptide array binding signal intensity
1,B1,922

# Target: ScLsb1
# Test: as above
# Procedure, shortened: as §1
row,Binder,SPOT peptide array binding signal intensity
1,B1,224

# Target: ScLsb2
# Test: as above
# Procedure, shortened: as §1
row,Binder,SPOT peptide array binding signal intensity
1,B1,313

# Target: ScLsb3
# Test: as above
# Procedure, shortened: as §1
row,Binder,SPOT peptide array binding signal intensity
1,B1,432

# Target: ScLsb4
# Test: as above
# Procedure, shortened: as §1
row,Binder,SPOT peptide array binding signal intensity
1,B1,26

# Target: ScMyo3
# Test: as above
# Procedure, shortened: as §1
row,Binder,SPOT peptide array binding signal intensity
1,B1,22

# Target: ScMyo5
# Test: as above
# Procedure, shortened: as §1
row,Binder,SPOT peptide array binding signal intensity
1,B1,20.8

# Target: ScNbp2
# Test: as above
# Procedure, shortened: as §1
row,Binder,SPOT peptide array binding signal intensity
1,B1,2260

# Target: ScPex13
# Test: as above
# Procedure, shortened: as §1
row,Binder,SPOT peptide array binding signal intensity
1,B1,156

# Target: ScRvs167
# Test: as above
# Procedure, shortened: as §1
row,Binder,SPOT peptide array binding signal intensity
1,B1,613

# Target: ScSho1
# Test: as above
# Procedure, shortened: as §1
row,Binder,SPOT peptide array binding signal intensity
1,B1,866

# Target: ScSla1-D1-D2
# Test: as above
# Procedure, shortened: as §1
row,Binder,SPOT peptide array binding signal intensity
1,B1,2370

# Target: ScSla1-D3
# Test: as above
# Procedure, shortened: as §1
row,Binder,SPOT peptide array binding signal intensity
1,B1,29.8

# Target: SpAbp1-D1
# Test: as above
# Procedure, shortened: as §1
row,Binder,SPOT peptide array binding signal intensity
1,B1,342

# Target: SpBbc1
# Test: as above
# Procedure, shortened: as §1
row,Binder,SPOT peptide array binding signal intensity
1,B1,6.5

# Target: SpBzz1-D1
# Test: as above
# Procedure, shortened: as §1
row,Binder,SPOT peptide array binding signal intensity
1,B1,770

# Target: SpBzz1-D2
# Test: as above
# Procedure, shortened: as §1
row,Binder,SPOT peptide array binding signal intensity
1,B1,200

# Target: SpCyk3
# Test: as above
# Procedure, shortened: as §1
row,Binder,SPOT peptide array binding signal intensity
1,B1,2

# Target: SpHof1
# Test: as above
# Procedure, shortened: as §1
row,Binder,SPOT peptide array binding signal intensity
1,B1,116

# Target: SpHof1-2
# Test: as above
# Procedure, shortened: as §1
row,Binder,SPOT peptide array binding signal intensity
1,B1,10.5

# Target: SpHof1-3
# Test: as above
# Procedure, shortened: as §1
row,Binder,SPOT peptide array binding signal intensity
1,B1,567

# Target: SpHse1
# Test: as above
# Procedure, shortened: as §1
row,Binder,SPOT peptide array binding signal intensity
1,B1,377

# Target: SpLsb1
# Test: as above
# Procedure, shortened: as §1
row,Binder,SPOT peptide array binding signal intensity
1,B1,556

# Target: SpLsb4
# Test: as above
# Procedure, shortened: as §1
row,Binder,SPOT peptide array binding signal intensity
1,B1,1130

# Target: SpMyo1
# Test: as above
# Procedure, shortened: as §1
row,Binder,SPOT peptide array binding signal intensity
1,B1,24.5

# Target: SpNbp2
# Test: as above
# Procedure, shortened: as §1
row,Binder,SPOT peptide array binding signal intensity
1,B1,75

# Target: SpPex13
# Test: as above
# Procedure, shortened: as §1
row,Binder,SPOT peptide array binding signal intensity
1,B1,33

# Target: SpRvs167
# Test: as above
# Procedure, shortened: as §1
row,Binder,SPOT peptide array binding signal intensity
1,B1,293

# Target: SpSla1-D1-D2
# Test: as above
# Procedure, shortened: as §1
row,Binder,SPOT peptide array binding signal intensity
1,B1,19

# Target: SpSla1-D3
# Test: as above
# Procedure, shortened: as §1
row,Binder,SPOT peptide array binding signal intensity
1,B1,4

# — the supplement of paper PMC4466140
